Laboratory results reported in the supplement of paper PMC10849652.
About 8,800 targets were measured; listed, in parts, are those with a hit and a random draw of the rest. About 0.5% of all pairs of compound and target were hits.

How the values were obtained:
Assay in all cases: log2 fold change, soluble protein after heating vs DMSO (PISA); higher = thermal stabilisation; K562 lysate, 10 uM; active = over 0.2 and 3.5 SD of the protein, either way, in both replicates (recomputed)
[1] = compound: C1=CC=C(C=C1)[C@H](COC2=CC3=C(C=C2)NC(=O)N3)NC(=O)C4=CC=CN(C4=O)CC5=CC(=C(C=C5)F)F
In short: (§1)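 Pellets of K562 cells were dounce-homogenised in PBS pH 7.4 with 1 mM MgCl2, and the crude extract was held at 1 mg/mL protein for a 30 min treatment with 10 μM compound. Aliquots were heated for 3 min over 48°C-58°C and pooled before NP-40 was added to 0.5% at 4°C. The supernatant from 21,000xg for 90 min was quantified by TMTpro 16plex LC-MS/MS with channel sums equalised. Values are reported from duplicates as log-two fold change in thermal stability relative to solvent controls.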

[2] = compound: CC1=C(SC2=C1C(=N[C@H](C3=NN=C(N32)C)CC(=O)N)C4=CC=C(C=C4)Cl)C
In short: as §1

[3] = compound: CC1=C2C(=CC=C1)N=C(N(C2=O)C3=CC=CC=C3C)CN4C=NC5=C(N=CN=C54)N
In short: as §1

[4] = compound: Cc1sc2c(c1C)C(c1ccc(Cl)cc1)=N[C@@H](CC(=O)OC(C)(C)C)c1nnc(C)n1-2
In short: as §1

[5] = compound: c1ccc([C@@H]2C[C@H]2NC2CCNCC2)cc1
In short: as §1

Measured: log2 fold change

DSTN (UniProt P60981)
inactive: [1] 0.043 | [2] -0.051 | [3] -0.016 | [4] 0.018 | [5] -0.06

GALK1 isoform 2 (UniProt P51570)
inactive: [1] 0.014 | [2] 0.027 | [3] 0.035 | [4] 0.006 | [5] 0.073

EEF1A1, A0A087WVQ9
inactive: [1] -0.053 | [2] 0.093 | [3] -0.042 | [4] -0.001 | [5] 0.049

G6PD isoform 2 (UniProt P11413)
Chain of UniProt P11413 (P11413 whole entry, looked up): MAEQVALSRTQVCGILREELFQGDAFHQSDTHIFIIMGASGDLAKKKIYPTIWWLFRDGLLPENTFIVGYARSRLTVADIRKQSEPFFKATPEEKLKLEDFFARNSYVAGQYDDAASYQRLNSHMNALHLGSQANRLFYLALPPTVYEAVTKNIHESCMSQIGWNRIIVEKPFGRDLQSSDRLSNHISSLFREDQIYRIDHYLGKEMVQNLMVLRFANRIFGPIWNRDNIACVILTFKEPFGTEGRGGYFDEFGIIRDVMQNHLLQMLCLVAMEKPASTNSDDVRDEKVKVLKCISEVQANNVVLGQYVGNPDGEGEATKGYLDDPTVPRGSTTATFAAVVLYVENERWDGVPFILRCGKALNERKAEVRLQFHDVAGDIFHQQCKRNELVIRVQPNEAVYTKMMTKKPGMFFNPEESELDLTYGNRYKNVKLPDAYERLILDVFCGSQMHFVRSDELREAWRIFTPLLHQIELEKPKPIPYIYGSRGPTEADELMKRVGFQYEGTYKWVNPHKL
inactive: [1] 0.023 | [2] -0.002 | [3] 0.011 | [4] 0.053 | [5] 0.075

EXO5 (UniProt Q9H790)
inactive: [1] 0.033 | [2] -0.179

EXOC5 (UniProt O00471)
inactive: [1] -0.065 | [2] -0.002 | [3] 0.068 | [4] -0.023 | [5] 0.035

GAPDH (UniProt P04406)
inactive: [1] 0.004 | [2] 0.008 | [3] -0.018 | [4] 0.008 | [5] 0.052

FOXK1 (UniProt P85037)
Chain of UniProt P85037 (P85037 whole entry, looked up): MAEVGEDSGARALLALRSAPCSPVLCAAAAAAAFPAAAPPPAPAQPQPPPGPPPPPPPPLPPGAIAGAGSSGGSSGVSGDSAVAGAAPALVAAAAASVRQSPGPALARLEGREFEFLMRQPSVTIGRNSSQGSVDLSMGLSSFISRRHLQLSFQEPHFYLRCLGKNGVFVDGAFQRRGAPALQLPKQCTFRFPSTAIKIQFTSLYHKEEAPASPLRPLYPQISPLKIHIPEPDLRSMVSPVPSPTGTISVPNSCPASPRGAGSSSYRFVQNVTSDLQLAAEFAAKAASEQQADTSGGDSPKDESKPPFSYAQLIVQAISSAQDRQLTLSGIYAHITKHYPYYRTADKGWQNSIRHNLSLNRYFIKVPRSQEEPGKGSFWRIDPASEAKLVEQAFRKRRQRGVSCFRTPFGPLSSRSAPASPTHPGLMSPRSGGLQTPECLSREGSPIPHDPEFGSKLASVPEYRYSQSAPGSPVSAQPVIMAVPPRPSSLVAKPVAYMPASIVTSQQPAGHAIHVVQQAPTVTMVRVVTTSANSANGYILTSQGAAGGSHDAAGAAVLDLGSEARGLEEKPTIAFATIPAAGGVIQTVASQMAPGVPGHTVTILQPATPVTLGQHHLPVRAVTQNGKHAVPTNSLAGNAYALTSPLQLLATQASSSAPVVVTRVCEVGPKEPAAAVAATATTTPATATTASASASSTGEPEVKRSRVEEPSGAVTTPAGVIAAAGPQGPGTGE
inactive: [1] 0.022 | [2] 0.017 | [3] -0.001 | [4] 0.032 | [5] -0.009

GCDH (UniProt Q92947)
inactive: [1] 0.034 | [2] -0.032 | [3] -0.022 | [4] -0.008 | [5] -0.004

EPB41 (UniProt P11171)
Chain of UniProt P11171 (P11171 whole entry, looked up): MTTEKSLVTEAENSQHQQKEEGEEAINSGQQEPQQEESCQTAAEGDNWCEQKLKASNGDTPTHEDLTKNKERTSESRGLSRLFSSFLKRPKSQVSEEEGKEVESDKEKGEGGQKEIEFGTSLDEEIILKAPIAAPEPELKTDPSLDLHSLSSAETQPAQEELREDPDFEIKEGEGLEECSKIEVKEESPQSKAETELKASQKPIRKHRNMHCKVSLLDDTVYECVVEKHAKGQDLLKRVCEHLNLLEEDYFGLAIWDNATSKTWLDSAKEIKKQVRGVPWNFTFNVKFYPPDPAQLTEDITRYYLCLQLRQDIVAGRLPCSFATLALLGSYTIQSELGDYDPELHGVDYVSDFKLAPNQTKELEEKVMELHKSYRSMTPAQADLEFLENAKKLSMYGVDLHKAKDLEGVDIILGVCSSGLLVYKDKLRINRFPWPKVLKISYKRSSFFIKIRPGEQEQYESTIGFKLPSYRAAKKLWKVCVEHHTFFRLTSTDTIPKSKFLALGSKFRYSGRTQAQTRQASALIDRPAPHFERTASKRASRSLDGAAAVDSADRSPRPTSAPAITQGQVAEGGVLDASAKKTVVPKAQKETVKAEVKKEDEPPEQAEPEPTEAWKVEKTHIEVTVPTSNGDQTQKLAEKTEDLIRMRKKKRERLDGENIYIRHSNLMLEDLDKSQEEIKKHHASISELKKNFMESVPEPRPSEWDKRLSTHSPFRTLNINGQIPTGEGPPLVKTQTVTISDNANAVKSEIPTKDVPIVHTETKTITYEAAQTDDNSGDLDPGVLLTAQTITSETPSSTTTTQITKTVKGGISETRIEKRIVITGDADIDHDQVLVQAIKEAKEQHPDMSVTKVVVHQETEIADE
inactive: [1] -0.004 | [2] -0.021 | [3] -0.023 | [4] 0.027 | [5] 0.032

ECH1 (UniProt Q13011)
Chain of UniProt Q13011 (Q13011 whole entry, looked up): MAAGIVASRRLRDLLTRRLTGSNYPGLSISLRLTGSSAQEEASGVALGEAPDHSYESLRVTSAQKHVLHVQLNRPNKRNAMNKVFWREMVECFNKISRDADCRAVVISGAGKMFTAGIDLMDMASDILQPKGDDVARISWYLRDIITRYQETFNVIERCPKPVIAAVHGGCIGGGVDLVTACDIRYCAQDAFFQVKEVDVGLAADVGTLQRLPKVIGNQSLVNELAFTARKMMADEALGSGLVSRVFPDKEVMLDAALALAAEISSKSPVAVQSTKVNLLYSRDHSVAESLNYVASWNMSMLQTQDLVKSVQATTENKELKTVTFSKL
inactive: [1] -0.059 | [2] 0.008 | [3] -0.006 | [4] -0.026 | [5] 0.012

FIBP (UniProt O43427)
inactive: [1] -0.018 | [2] 0 | [3] -0.044 | [4] -0.027 | [5] -0.002

EIF2AK2 (UniProt P19525)
inactive: [1] 0.01 | [2] -0.002 | [3] -0.027 | [4] 0.216 | [5] 0.03

GALNT2 (UniProt Q10471)
inactive: [1] 0.018 | [2] -0.009 | [3] 0.021 | [4] 0.004 | [5] -0.021

GCLM (UniProt P48507)
inactive: [1] 0.01 | [2] -0.041 | [3] 0.02 | [4] 0.008 | [5] 0.006

EGLN1 (UniProt Q9GZT9)
inactive: [1] 0.095 | [2] -0.023 | [3] -0.01 | [4] -0.038 | [5] -0.007

ERAL1 (UniProt O75616)
inactive: [1] -0.048 | [2] 0.033 | [3] 0.007 | [4] 0.009 | [5] 0.075

DST (UniProt Q03001)
inactive: [1] -0.002 | [2] 0.042 | [3] 0.111 | [4] -0.061 | [5] -0.077

FLT4 (UniProt P35916)
Chain of UniProt P35916 (P35916 whole entry, looked up): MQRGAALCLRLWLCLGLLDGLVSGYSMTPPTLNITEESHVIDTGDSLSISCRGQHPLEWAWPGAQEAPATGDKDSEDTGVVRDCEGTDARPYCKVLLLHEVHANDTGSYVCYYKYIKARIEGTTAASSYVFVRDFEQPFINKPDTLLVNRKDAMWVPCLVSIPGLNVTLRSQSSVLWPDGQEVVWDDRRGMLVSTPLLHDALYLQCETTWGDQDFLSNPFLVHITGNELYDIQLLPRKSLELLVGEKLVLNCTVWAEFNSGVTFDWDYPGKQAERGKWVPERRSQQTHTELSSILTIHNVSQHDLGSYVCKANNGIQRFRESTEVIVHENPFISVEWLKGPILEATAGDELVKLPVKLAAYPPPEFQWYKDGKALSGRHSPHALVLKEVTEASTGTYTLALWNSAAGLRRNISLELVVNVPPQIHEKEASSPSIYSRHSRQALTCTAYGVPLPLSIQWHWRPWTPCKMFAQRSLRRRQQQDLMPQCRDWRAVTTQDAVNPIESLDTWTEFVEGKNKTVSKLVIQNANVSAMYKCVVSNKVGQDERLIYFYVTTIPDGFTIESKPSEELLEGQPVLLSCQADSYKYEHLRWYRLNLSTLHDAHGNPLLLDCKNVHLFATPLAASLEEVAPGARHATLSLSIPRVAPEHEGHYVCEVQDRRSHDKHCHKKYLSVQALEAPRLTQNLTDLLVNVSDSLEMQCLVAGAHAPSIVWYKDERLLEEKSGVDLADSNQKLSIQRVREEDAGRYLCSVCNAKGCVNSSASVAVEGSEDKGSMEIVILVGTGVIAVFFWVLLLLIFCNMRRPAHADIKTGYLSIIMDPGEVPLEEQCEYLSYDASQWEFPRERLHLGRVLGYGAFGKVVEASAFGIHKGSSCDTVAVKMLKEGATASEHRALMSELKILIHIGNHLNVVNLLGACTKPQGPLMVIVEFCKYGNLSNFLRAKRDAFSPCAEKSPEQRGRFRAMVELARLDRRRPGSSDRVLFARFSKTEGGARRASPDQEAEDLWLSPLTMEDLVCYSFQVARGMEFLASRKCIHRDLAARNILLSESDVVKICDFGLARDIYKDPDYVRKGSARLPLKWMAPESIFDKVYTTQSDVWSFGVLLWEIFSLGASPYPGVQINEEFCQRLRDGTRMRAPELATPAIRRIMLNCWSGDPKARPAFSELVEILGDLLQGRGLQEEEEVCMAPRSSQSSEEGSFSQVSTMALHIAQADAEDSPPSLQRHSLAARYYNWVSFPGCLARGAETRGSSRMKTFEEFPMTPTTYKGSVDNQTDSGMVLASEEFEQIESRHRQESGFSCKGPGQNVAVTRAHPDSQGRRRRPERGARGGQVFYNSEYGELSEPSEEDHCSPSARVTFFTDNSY
inactive: [1] 0.006 | [2] -0.04 | [3] -0.031 | [4] 0.098 | [5] -0.408

EHD2 (UniProt Q9NZN4)
inactive: [1] -0.074 | [2] -0.065 | [3] 0.003 | [4] -0.069 | [5] 0.087

DVL2 (UniProt O14641)
Chain of UniProt O14641 (O14641 whole entry, looked up): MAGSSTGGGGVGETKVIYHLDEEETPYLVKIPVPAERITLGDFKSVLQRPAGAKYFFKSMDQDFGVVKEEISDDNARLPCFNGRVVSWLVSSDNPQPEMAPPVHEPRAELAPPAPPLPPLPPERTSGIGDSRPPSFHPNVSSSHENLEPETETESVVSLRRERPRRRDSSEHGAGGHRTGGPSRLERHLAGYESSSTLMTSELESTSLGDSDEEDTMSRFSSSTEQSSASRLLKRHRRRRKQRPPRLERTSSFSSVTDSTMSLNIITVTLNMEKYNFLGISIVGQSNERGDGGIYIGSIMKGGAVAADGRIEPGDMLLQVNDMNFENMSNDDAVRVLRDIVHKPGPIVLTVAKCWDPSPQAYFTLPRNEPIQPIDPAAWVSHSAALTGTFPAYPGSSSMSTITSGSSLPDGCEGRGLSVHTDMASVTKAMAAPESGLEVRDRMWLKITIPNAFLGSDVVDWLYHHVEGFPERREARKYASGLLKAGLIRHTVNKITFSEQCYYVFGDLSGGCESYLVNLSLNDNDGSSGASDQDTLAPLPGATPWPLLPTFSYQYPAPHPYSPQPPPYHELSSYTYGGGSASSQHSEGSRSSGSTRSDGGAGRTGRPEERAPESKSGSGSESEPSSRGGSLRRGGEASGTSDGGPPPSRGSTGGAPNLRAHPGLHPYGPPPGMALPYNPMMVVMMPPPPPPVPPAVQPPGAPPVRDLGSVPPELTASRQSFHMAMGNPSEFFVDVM
inactive: [1] -0.012 | [2] -0.01 | [3] 0.032 | [4] 0.098 | [5] -0.017

GAPVD1 (UniProt Q14C86)
inactive: [1] 0.036 | [2] -0.067

FNTB (UniProt P49356)
inactive: [1] 0.023 | [2] 0.135 | [3] 0.015 | [4] -0.008 | [5] 0.038

EIF2B4 (UniProt Q9UI10)
Chain of UniProt Q9UI10 (Q9UI10 whole entry, looked up): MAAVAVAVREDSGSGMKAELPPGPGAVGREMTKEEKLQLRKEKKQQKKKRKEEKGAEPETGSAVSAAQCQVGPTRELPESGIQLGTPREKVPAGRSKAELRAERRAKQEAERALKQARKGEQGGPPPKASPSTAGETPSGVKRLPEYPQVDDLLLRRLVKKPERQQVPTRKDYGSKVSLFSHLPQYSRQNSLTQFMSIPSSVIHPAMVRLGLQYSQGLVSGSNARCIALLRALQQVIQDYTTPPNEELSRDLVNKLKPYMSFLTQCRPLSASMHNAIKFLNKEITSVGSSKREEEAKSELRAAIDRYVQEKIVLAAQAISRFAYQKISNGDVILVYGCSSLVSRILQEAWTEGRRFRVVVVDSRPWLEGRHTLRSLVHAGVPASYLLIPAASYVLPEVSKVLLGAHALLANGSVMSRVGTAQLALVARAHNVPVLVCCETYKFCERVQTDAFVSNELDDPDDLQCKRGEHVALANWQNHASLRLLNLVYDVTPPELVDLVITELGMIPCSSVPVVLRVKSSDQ
inactive: [1] 0.028 | [2] 0.079 | [3] -0.005 | [4] -0.224

DYNC1I2 isoform 5 (UniProt Q13409)
inactive: [1] 0.049 | [2] -0.03 | [3] -0.012 | [4] -0.018 | [5] 0.021
